In PubChem BioAssay (NCI):
This is part of a sample that, as a whole, favours compounds with a hit. Of some 83,000 tested, about 20% had one in any assay.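 96-well plates, one dose, 48 hours. Percent growth reported; active if below 10.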 Unmarked numbers belong to inactive results. Calls of active or inactive are those of the source.

Legend:
Assay in all cases: NCI-60 one-dose screen, 48 h (100 = growth as untreated, 0 = no growth, -100 = all killed)
Conditions in all cases: 10 µM unless noted
[1] = system: NCI-H23 lung
[2] = system: NCI-H322M lung
[3] = system: HOP-62 NSCLC
[4] = system: NCI-H460 lung
[5] = system: NCI-H522 lung
[6] = system: A549/ATCC NSCLC
[7] = system: 786-0 renal
[8] = system: COLO 205 colon
[9] = system: DU-145 prostate
[10] = system: K-562 leukemia
[11] = system: MALME-3M melanoma
[12] = system: MDA-MB-231 breast
[13] = system: RXF 393 renal
[14] = system: SF-268 CNS
[15] = system: SF-539 CNS
[16] = system: UACC-257 melanoma
[17] = system: M14 melanoma
[18] = system: HOP-92 NSCLC
[19] = system: SF-295 CNS

| Structure (SMILES) | growth [1] | growth [2] | growth [3] | growth [4] | growth [5] | growth [6] | growth [7] | growth [8] | growth [9] | growth [10] | growth [11] | growth [12] | growth [13] | growth [14] | growth [15] | growth [16] | growth [17] | growth [18] | growth [19] |
| --- | --- | --- | --- | --- | --- | --- | --- | --- | --- | --- | --- | --- | --- | --- | --- | --- | --- | --- | --- |
| Oc1c(Cl)cc(Cl)cc1C(c1cc(Cl)cc(Cl)c1O)C(Cl)(Cl)Cl | -19.9% (active) | -21.8% (active) | -6.29% (active) | -20.7% (active) | -12.8% (active) | 1.48% (active) | 9.47% (active) | -90.9% (active) | 19.3% | 9.05% (active) | -27% (active) | -25.1% (active) | -30.7% (active) | 11.6% | 4.37% (active) | -24.9% (active) | 17.9% |  |  |
| COC(=O)c1cc([N+](=O)[O-])cc([N+](=O)[O-])c1Cl | 98.3% | 106% | 102% | 102% | -74% (active) | 101% | 102% |  | 66.1% | 15.2% | 49.5% | 105% | 91.4% |  | 102% | 70.4% | 20.5% | 99.7% | 101% |
| C=C(C(N)=O)C(N)C(=O)O (stereo not given) | 110% | 100% | 110% | 108% | 100% | 107% | 92.8% |  | 99.9% | 100% | 98% | 108% | 111% | 106% | 110% | 112% |  |  | 112% |
| CCC1C[N+]2=C(c3cc(OC)c(OC)cc3CC2)c2c1cc1n2CCc2cc(OC)c(OC)cc2-1 (stereo not given) | 43% | 98.6% | 55.9% | 21.5% | 17% | 56.9% | 66.3% | -35.4% (active) | 49% | 21.5% | 29.9% | 46.1% | 88.7% | 33.3% | 31.9% |  | 36.1% | -2.62% (active) | 63.6% |
| C/C(=N\NC(=S)N1CC2CCC(CC2)C1)c1ccccn1 | 30.4% | 4.2% (active) | 24% | -3.66% (active) | 16.8% |  | 3.86% (active) | 4.4% (active) | 19.4% | 3.3% (active) | -1.66% (active) | 15.7% | -7.47% (active) | 15.5% | 3.7% (active) | 5.97% (active) | -32.4% (active) | 34.1% |  |
| N#Cc1c2ccccc2nc2ccccc12 | 100% | 110% | 108% | 101% | 101% | 92.8% | 97.7% | 107% | 112% | 106% |  | 99.4% |  | 105% |  | 95.2% | 120% |  | 98.7% |
| O=C1C=C(Cl)C(=O)c2ccccc21 | 99.6% | 88.8% | 84.5% | 101% | 11% |  | 110% | 93.2% | 118% | 24.2% | 85.1% | 69.1% |  | 93.2% | 109% | 96.2% | 107% |  | 97.4% |
| S=c1[nH]c2cc(Cl)ccc2s1 | 105% | 94.4% | 98.1% | 118% |  | 108% | 107% | 92.9% | 104% | 111% | 102% | 99.9% | 121% | 94.2% | 100% | 108% | 108% | 68.4% | 103% |
| Cc1onc(-c2ccccc2)c1C(=O)N/N=C/c1cc(Cl)cc(Cl)c1O | 53.2% | 16% | 39.3% | 22.7% | 28.7% | 21.9% | 27.4% | 16.9% | 44.6% | 29.4% |  | 34.4% | 64.1% | 34.1% | 16.5% | 17.4% | 14.3% | 49.3% | -5.54% (active) |
| CCCCCCC1N=C(N)N=C(N)N1c1cccc(Cl)c1 (stereo not given) | 6.77% (active) | 43% | 34.6% | 18.4% | 80.2% | 35.4% | 21.8% | 54.4% | 34.3% | 20.1% | 40.9% | 68% |  | 19.6% | 5.72% (active) | 63.9% | 31.7% | 15% | 13.8% |
| CC(C)N=C(N)/N=C(\N)Nc1ccc2ccc3ccccc3c2c1 | -88.1% (active) | -89.9% (active) | -84.5% (active) | -58.1% (active) | -84.8% (active) | -65.2% (active) | -70.1% (active) |  | -89.5% (active) | -42.3% (active) | -89.6% (active) |  | -89.7% (active) | -64.7% (active) | -98.9% (active) | -79.1% (active) |  | -68.6% (active) | -89.1% (active) |
| O=[N+]([O-])/C(=C/c1ccccc1)c1ccccc1 | 99.4% | 106% |  | 102% | 83% | 101% | 97.9% | 112% | 106% | 98.3% | 98.7% | 112% | 97.1% | 106% | 96% | 103% | 101% | 99.9% | 98.9% |
| O=C(c1ccccc1)c1ccc(O)c2ncccc12 | 19.9% | 44.6% | 38.6% | 13.7% |  | 30.2% | 31.6% | 104% |  | 15% | 56.1% | 38.2% | 41.8% | 34.3% | 21.6% | 17.3% | 35.5% | 49.6% | 74.6% |
| O=[n+]1c2ccccc2n([O-])c2cc(Cl)ccc21 | 91.3% | 98.5% | 77.4% | 42.7% | 72% |  | 32.1% | 76.5% | 94.9% | 45.3% | 85.1% | 87.6% |  | 28.1% | 53.1% | 80.7% | 104% |  | 63.5% |
| CCCCCCCCCCCCN1C(C)=CS/C1=C\C=C\c1scc(C)[n+]1CCCCCCCCCCCC | 10.8% | 96.8% | 35.5% |  | 3.47% (active) | 16.6% | 37.3% | 8.86% (active) | 43% | 4.52% (active) | 29.9% | 20.2% |  | 40.3% | 44.4% | -14.2% (active) | 30.5% | 36.8% | -21.5% (active) |
| Nc1ccc(-c2ccc(N)c(S(=O)(=O)O)c2)cc1S(=O)(=O)O | 112% | 116% | 101% | 117% | 125% | 117% | 106% | 114% | 109% | 118% | 107% | 110% |  | 103% | 106% | 134% | 104% | 74.4% | 115% |
| CCCN(CCC)C(=O)c1ccc(C)cc1 | 99.3% | 111% | 80% | 99.8% | 82.3% | 93.2% | 98% |  | 109% | 109% | 100% | 108% | 113% | 100% | 101% | 91.3% | 95.2% | 66.3% | 91.9% |
